Reference: the supplement of paper PMC11732987, “Enantioselective OTUD7B fragment discovery through chemoproteomics screening and high-throughput optimisation” (Communications Chemistry, 2025)

Tests used:
Assay in all cases: log2 ratio of Biotin-Ahx-Ub-VS probe labelling (fragment/DMSO); higher = less target engagement (more negative = stronger competition), active = hit call of the paper (q ≤ 0.05, log2 ratio ≤ -1)
Conditions in all cases: compound concentration: 200 uM; treatment time: 3 h
OTUD6B = target: T1, OTUD6B (UniProt Q8N6M0)
T1 sequence (whole entry): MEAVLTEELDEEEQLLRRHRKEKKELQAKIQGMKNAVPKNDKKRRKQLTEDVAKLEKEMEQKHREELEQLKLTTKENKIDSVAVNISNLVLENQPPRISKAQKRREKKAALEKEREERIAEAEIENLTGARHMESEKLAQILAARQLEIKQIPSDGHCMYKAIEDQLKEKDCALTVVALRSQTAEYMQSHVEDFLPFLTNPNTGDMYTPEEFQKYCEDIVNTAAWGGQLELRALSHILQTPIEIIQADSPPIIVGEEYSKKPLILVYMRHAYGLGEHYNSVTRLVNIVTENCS
Outline: (§1)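 In triplicate, 495 µg of HEK293T lysate per sample was incubated with fragment at 200 µM or vehicle for 3 h. Biotin-Ahx-Ub-VS was then added to 0.5 µM final for 1 h, and labelled DUBs were captured with NeutrAvidin, digested with LysC and trypsin, and measured by diaPASEF LC-MS/MS. Data are average log2 fragment/vehicle ratios by unpaired t-test from global-median-normalised Spectronaut label-free quantities, restricted to proteins with ≥2 unique peptides.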

OTUD7B = target: T2, OTUD7B (UniProt Q6GQQ9)
T2 sequence (whole entry): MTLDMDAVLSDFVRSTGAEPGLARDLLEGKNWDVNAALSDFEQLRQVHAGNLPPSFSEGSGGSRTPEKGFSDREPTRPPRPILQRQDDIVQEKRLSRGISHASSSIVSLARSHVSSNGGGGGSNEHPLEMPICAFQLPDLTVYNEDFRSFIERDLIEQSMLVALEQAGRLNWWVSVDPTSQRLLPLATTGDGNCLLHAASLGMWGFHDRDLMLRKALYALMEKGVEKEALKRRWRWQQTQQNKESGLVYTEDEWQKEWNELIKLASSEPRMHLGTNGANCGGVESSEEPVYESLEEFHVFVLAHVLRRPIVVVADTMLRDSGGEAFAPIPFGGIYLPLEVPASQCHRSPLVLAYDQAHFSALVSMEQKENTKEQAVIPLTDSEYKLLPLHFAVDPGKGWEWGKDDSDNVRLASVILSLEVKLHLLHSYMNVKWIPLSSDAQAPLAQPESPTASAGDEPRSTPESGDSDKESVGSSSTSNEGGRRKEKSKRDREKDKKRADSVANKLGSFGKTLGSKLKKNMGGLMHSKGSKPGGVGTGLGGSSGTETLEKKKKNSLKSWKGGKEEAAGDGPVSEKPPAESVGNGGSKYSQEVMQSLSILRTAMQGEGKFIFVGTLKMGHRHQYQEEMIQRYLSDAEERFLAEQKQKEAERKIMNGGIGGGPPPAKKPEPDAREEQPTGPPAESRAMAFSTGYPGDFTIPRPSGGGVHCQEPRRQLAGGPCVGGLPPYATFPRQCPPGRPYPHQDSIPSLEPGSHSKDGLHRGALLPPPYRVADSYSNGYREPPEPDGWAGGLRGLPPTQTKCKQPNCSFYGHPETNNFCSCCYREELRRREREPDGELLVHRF
Outline: as §1

PRPF8 = PRPF8 (UniProt Q6P2Q9)
Outline: as §1

PSMD7 = target: T3, PSMD7 (UniProt P51665)
T3 sequence (whole entry): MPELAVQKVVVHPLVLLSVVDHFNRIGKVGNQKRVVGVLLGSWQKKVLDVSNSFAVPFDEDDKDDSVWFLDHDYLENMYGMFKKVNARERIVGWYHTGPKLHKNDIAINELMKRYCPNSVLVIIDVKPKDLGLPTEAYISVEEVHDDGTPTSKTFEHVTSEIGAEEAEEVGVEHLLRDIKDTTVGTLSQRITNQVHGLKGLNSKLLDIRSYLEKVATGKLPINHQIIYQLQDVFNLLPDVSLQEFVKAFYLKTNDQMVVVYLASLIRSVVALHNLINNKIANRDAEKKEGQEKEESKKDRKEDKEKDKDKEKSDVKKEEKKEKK
Outline: as §1

UCHL1 = UCHL1 (UniProt P09936)
Outline: as §1

UCHL3 = target: T4, UCHL3 (UniProt P15374)
T4 sequence (whole entry): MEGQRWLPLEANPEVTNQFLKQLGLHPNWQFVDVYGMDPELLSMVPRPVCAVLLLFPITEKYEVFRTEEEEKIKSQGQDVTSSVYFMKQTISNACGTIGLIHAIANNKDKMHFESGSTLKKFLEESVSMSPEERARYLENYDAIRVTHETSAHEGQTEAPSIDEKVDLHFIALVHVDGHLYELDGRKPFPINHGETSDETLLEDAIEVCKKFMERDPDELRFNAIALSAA
Outline: as §1

UCHL5 = target: T5, UCHL5 (UniProt Q9Y5K5)
T5 sequence (whole entry): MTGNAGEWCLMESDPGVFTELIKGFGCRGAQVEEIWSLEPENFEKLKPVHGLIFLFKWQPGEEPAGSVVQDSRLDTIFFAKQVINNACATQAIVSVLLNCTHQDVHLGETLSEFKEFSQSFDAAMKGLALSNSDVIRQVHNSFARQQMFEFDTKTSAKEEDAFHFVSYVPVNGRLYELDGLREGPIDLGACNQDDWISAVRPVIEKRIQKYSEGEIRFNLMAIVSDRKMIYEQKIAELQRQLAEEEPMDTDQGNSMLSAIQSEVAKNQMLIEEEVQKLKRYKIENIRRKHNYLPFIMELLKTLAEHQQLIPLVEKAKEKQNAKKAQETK
Outline: as §1

USP10 = USP10 (UniProt Q14694)
Outline: as §1

USP15 = target: T6, USP15 (UniProt Q9Y4E8)
T6 sequence (whole entry): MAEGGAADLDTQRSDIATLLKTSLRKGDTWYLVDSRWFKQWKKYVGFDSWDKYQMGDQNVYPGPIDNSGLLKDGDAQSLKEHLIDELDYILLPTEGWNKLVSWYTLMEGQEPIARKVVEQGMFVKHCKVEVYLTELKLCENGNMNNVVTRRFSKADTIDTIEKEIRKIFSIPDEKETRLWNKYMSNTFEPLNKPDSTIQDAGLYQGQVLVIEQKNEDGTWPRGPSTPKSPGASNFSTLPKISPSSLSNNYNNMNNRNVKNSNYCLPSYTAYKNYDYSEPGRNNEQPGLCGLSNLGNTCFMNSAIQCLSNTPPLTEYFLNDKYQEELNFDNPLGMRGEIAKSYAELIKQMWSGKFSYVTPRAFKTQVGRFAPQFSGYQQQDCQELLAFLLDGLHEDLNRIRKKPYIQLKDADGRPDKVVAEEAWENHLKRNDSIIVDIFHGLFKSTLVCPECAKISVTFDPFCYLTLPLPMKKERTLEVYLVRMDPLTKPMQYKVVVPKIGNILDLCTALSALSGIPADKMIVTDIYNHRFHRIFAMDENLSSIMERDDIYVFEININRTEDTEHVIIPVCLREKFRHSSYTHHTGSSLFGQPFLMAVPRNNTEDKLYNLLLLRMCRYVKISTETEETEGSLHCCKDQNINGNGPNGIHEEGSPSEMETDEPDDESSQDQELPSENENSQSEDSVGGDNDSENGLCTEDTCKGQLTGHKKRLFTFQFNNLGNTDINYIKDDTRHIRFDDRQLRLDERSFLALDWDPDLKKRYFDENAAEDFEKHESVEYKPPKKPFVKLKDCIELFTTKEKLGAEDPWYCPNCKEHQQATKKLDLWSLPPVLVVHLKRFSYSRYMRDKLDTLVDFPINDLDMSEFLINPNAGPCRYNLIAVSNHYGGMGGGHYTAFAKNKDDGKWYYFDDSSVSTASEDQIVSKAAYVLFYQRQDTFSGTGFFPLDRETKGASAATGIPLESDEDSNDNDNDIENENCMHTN
Outline: as §1

USP16 = USP16 (UniProt Q9Y5T5)
Outline: as §1

Measured: log2 ratio of Biotin-Ahx-Ub-VS probe labelling

USP16, sequence (Q9Y5T5 whole entry, looked up): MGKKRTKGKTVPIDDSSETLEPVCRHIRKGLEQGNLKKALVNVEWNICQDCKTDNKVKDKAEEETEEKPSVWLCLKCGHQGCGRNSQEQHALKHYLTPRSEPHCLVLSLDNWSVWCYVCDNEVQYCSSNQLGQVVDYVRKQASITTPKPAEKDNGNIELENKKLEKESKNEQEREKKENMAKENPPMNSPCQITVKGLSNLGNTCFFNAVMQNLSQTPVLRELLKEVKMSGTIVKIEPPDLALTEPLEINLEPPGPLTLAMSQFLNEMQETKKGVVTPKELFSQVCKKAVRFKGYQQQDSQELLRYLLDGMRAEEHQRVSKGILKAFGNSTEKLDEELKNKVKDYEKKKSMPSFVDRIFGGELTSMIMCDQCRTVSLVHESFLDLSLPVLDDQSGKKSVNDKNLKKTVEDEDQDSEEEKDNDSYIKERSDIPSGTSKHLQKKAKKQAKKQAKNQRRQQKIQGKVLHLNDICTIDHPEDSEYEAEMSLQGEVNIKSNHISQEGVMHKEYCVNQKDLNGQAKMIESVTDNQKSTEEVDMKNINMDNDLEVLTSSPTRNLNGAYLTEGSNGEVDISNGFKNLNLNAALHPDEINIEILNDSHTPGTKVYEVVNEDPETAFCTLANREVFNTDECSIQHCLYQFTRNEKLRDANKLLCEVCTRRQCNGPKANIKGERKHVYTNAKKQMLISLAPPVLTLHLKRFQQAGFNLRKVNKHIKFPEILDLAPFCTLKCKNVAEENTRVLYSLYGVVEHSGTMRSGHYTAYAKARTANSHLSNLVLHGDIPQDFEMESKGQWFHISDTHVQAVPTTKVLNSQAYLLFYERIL
USP10, sequence (Q14694 whole entry): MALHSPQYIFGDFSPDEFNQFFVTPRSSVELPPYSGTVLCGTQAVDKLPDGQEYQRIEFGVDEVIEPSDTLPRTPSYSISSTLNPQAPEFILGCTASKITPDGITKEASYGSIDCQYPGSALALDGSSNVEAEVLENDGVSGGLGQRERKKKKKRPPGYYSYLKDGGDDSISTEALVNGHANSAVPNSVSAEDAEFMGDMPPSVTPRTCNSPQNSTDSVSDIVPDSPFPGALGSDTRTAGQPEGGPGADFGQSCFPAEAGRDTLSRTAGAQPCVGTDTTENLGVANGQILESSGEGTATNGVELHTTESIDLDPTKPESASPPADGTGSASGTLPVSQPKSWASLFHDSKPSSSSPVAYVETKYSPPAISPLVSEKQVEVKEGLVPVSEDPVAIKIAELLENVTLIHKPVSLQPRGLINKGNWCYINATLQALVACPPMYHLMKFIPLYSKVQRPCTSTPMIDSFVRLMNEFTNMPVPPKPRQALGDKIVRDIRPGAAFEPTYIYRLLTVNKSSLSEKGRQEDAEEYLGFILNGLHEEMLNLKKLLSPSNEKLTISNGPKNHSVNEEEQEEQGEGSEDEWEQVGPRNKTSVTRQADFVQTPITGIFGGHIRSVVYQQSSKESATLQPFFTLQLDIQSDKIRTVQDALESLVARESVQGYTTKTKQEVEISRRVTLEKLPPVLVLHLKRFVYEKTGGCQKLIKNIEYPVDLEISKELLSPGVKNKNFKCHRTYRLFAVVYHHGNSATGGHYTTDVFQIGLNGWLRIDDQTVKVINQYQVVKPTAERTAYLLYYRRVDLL
UCHL1, sequence (P09936 whole entry, looked up): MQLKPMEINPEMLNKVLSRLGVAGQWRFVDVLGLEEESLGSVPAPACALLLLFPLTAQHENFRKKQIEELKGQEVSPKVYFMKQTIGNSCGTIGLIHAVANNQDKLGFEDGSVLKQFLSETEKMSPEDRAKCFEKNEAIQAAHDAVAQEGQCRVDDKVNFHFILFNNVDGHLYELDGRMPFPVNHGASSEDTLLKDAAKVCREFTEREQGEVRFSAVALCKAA

COc1ccc(CN(C)C(=O)CCl)cc1
inactive: OTUD6B -0.199 | OTUD7B -0.373 | PRPF8 0.0533 | PSMD7 -0.411 | UCHL3 0.249 | UCHL5 -0.235 | USP10 -0.213 | USP15 -0.112 | USP16 0.163
active: UCHL1 -1.22
